LMP1 NFkB inh: Epstein-Barr LMP1 NF-kappaB reporter inhibition | LMP1-induced NF-kappaB luciferase reporter cells, luminescence | inhibition, % at 12.5 µM | hit rate 0.69% among 350,000; in the data active = inhibition above about 41%; inconclusive = no clear call, values can overlap the other calls;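 note: 0% = neutral control wells and 100% = reference inhibitor control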
TROY signal inh: TROY signaling inhibition. Q293 LMP1-TROYcd NF-kB luciferase reporter, 4 h. inhibition, % at 10 µM. AID 1347056. hit rate 0.98% among 360,000;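 active = compounds whose plate-normalised and pattern-corrected inhibition of the luciferase reporter signal at the single screening dose is 50% or more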
HSP90 inh: blocks HSP90-mediated luciferase refolding in reticulocyte lysate; Rabbit reticulocyte lysate, luciferase refolding luminescence, 3 h; inhibition, % at 5.6 µM; hit rate 0.91% among 290,000;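 active = inhibition above the screen-wide mean plus 3 SD, computed separately per campaign, cut at about 16% in these data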;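 note: 0% = DMSO wells and 100% = 60 µM geldanamycin wells; inhibitors lower the luminescence because luciferase stays unfolded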
aDG glyco up: alpha-DG glycosylation activation; AID 624168; Pro5-aDG cells, alpha-DG glycosylation AlphaScreen (IIH6); 0% Pro5, 100% B10-LARGE cell signal; hit rate 0.22% among 360,000; activation, % at 10 µM;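 active = activation of at least 8% versus controls, or a plate z-score of at least 8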;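 note: Pro5 are CHO cells carrying HIG-tagged alpha-DG that lacks glycosylation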
LGR2 inh: Drosophila LGR2 receptor signaling inhibition; hit rate 0.35% among 380,000; inhibition, % at 9.99 µM; HEK293 LGR2, CRE-luciferase, bursicon-stimulated, 4 h;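 active = drop in luminescence signal, shown as inhibition above about 50% in the replicate tests, limit read from the data, passing the limit was not always enough; inconclusive = probably only some replicates passing the limit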;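 note: agonist challenge used bursicon conditioned medium at about half maximal strength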
TWEAK Fn14 block: TWEAK-Fn14 signaling inhibition; TWEAK-stimulated Fn14 reporter cells, luciferase luminescence, 8 h; hit rate 2% among 360,000; inhibition, % at 10 µM; in the data active = inhibition above about 50%
An asterisk follows results filed as active; ? = inconclusive; / = not tested or not shown. Compounds with a hit are over-represented: about 2.6% of the library has one in this group of screens.

SMILES	LMP1 NFkB inh	TROY signal inh	HSP90 inh	aDG glyco up	LGR2 inh	TWEAK Fn14 block
CCNC(=O)[C@H]1[C@H](CO)[C@H]2Cn3c(ccc(C4=CCCC4)c3=O)[C@@H]1N2Cc1cccnc1	/	/	/	/	-0.5	/
O=C(N/N=C/C(Br)=C/c1ccccc1)C(O)c1ccccc1 (stereo not drawn)	-15.9	-36.2	3.5	0.2	-30.1	-23.8
C=C1C(=O)C=C[C@]2(C)C[C@@H]3OC(=O)[C@](C)(O)[C@H]3C[C@@H]12	-105.0	-4.2	/	-0.3	34.9	55.2*
C[C@H](CO)N1C[C@H](C)[C@@H](CN(C)CC2CC2)Oc2cc(C#CC3(O)CCCC3)ccc2S1(=O)=O	/	/	/	/	-10.6	/
Cn1c(-c2ccccc2F)cc2onc(-c3ccccc3)c2c1=O	-25.8	66.4*	/	0.0	39.0	72.6*
O=C(Nc1cccc(C(F)(F)F)c1)c1cccc2c(-c3cccnc3)coc12	/	33.1	/	0.5	/	16.9
CCCNC(=O)c1cc2c(c(-c3cccc(-c4cc5ccccc5o4)c3)n1)[C@@H](CCO)N(C(=O)NC(C)C)C2	/	15.6	/	1.0	6.8	17.2
Cc1cc2nc(-c3ccc(SCC(=O)Nc4nccs4)nc3)[nH]c2cc1C	-11.1	-21.8	2.5	-0.3	-6.4	-46.2
Cc1ccc(S(=O)(=O)Nc2cccc3ncccc23)s1	17.0	85.1*	-0.7	-0.4	/	107.7*
CO[C@H]1CN(C)C(=O)c2cc(NS(=O)(=O)CC(F)(F)F)ccc2OC[C@@H](C)N(Cc2cccnc2)C[C@@H]1C	/	/	/	/	2.9	/
COc1ccc(-c2csc(NC(=O)C3CCN(c4ncnc5sc(C)c(C)c45)CC3)n2)cc1OC	14.7	69.8*	/	2.0	9.5	102.2*
CC(C)NC(=O)Nc1ccc2c(c1)C(=O)N([C@H](C)CO)C[C@H](C)[C@H](CN(C)S(=O)(=O)c1ccccc1)OCCCC[C@H](C)O2	/	/	/	/	-14.1	/
CCOc1cc(CNc2ccc3c(c2)OCCO3)cc(Br)c1OCC	28.1	77.3*	16.3*	-0.6	/	80.7*
Cc1cc(C)c(C#N)c(Sc2nc(C)c([N+](=O)[O-])c(C)c2C#N)n1	/	49.4	/	0.2	?	82.0*
Cc1ccc(C(=O)c2ccc(C)cc2)cc1	-5.6	-65.1	0.2	-0.1	-41.2	-13.2
CCn1c(-c2ccccc2)csc1=Nc1ccc(S(=O)(=O)O)cc1	-27.5	14.8	0.7	0.0	18.3	6.7
COc1cccc(-n2nc(C#N)c(Cl)cc2=O)c1	11.5	83.3*	-2.4	-0.7	102.8*	28.8
COc1ccc(-c2nc3ccccc3s2)cc1	33.5	51.5*	17.7*	0.2	80.3*	75.0*
COc1ccc(CNC(=O)Nc2nnc([C@H]3C[C@H](O)[C@@H](CO)O3)s2)cc1	/	-14.9	/	0.6	-16.9	-3.0
COc1ccc(S(=O)(=O)NCCc2csc(-c3cccnc3)n2)cc1	77.5*	11.4	1.6	0.0	2.1	-3.4
O=C(Nc1ccc(Cl)c(S(=O)(=O)N2CCOCC2)c1)c1ccc(OCC2CCCO2)cc1 (stereo not drawn)	17.5	76.7*	-1.6	0.4	/	98.9*
CC(C)(C)C(=O)NC(NC(=S)Nc1sc2c(c1C#N)CCCC2)C(Cl)(Cl)Cl (stereo not drawn)	0.8	58.9*	-0.8	0.1	/	-8.6
COC(=O)c1ccccc1NC(=O)CC(=O)Nc1ccccc1C(=O)OC	50.4*	-3.0	1.1	0.1	-0.4	2.9
Cc1ccc(C(=O)NC(=C(Cl)Cl)S(=O)(=O)c2ccccc2)cc1	-129.1	-27.4	0.8	-0.1	-5.1	83.5*
COc1ccc2c(=O)c(-c3ccc4c(c3)OCO4)coc2c1	-16.5	20.4	-0.5	0.0	68.8*	69.8*
SMILES	LMP1 NFkB inh	TROY signal inh	HSP90 inh	aDG glyco up	LGR2 inh	TWEAK Fn14 block
O=C1N[C@@H](Cc2ccccc2)C(=O)N1CCN1CCOCC1	-2.0	18.7	5.4	-0.1	38.7	-9.3
CO[C@@H]1CN(C)C(=O)c2cc(NC(=O)NC3CCCCC3)ccc2OC[C@@H](C)NC[C@H]1C	/	/	/	/	1.7	/
CC[C@@H]1CCC[C@@H](O)[C@@H](C)C(=O)O[C@H](C)[C@@H](C)C/C=C(C)/C(OC)=C\C(=O)N(C)C([C@@H](C)CC)C(=O)N(C)[C@@H](C(C)C)C(=O)N(C)[C@@H](COC)C(=O)N2CCC[C@H]2C(=O)N(C)[C@@H](C(C)C)C(=O)N2CCC[C@H]2C(=O)O1 (stereo partly drawn)	/	47.2	/	-0.1	26.4	77.4*
CCCCOC(=O)c1ccc(NC(=O)c2c(OC)cccc2OC)cc1	-7.9	82.8*	-1.3	1.0	0.2	-21.9
C#CCN(C[C@@H]1[C@@H](OC(=O)NC2CC2)[C@@H](OC(=O)NC2CC2)CN(C(=O)OC(C)C)N1C(=O)OC(C)C)S(=O)(=O)c1ccc(C)cc1	-22.8	8.5	/	0.1	22.7	2.5
Cc1nnc(NC(=O)c2ccc(S(=O)(=O)N3CCOCC3)cc2)s1	0.2	-9.0	-1.0	-0.1	3.9	-3.3

Source: PubChem
